# Compound activity (PubChem BioAssay)
# An excerpt weighted towards active compounds, which were near 22% of everything screened.
# CYP2C19 act: increases human CYP2C19 enzyme activity | recombinant CYP2C19, luciferin-H EGE luminescence; active compounds read high; 0 = fully inhibited enzyme, 1 = untreated enzyme | activation factor at 5 µM | 96,000 tested, under 10 active | AID 1025;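 active = activation factor of at least 2 at 5 µM in the primary screen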;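 also: 0 = wells with 2.5 mM tranylcypromine and 1 = vehicle-only wells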
# Measles CPE: protection of cells from measles virus; Measles virus-infected cells, CPE protection, absorbance; protection (pct of control), % at 4 µM; actives 1.5% (n = 140,000); in the data active = protection mostly above about 24%, no sharp cut-off; inactive = mostly below about 26%
# CYP2C9 activ: activators of human CYP2C9; P11712; recombinant CYP2C9, luciferin-H conversion, luminescence; active compounds read high; factor 1 = untreated enzyme, 0 = blocked; activation factor at 5 µM; actives 1.4% (n = 96,000); AID 1024;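 active = activation factor of 2 or more for CYP2C9 at a 5 µM dose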;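 also: 0 = sulfaphenazole-blocked wells and 1 = vehicle-only wells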
# Target sequence (P11712 whole entry, looked up): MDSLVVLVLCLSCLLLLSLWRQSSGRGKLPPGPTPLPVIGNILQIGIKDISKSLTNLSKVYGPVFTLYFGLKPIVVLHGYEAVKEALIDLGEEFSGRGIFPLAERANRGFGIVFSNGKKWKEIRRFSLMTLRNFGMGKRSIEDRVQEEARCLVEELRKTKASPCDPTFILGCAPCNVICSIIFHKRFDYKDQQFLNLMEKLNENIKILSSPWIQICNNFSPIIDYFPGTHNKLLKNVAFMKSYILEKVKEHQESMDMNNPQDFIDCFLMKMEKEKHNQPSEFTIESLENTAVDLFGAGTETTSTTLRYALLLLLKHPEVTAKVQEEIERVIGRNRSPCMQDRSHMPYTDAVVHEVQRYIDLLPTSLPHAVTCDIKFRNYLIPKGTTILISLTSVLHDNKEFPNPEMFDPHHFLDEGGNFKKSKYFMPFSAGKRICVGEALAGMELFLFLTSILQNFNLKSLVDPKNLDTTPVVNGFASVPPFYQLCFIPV
# CYP2C19 inh: blocks human cytochrome P450 2C19; CYP2C19 Supersomes, luciferin-H EGE luminescence, 30 min; inhibition, % at 5 µM; P33261; actives 21% (n = 96,000);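 active = CYP2C19 inhibition above a set limit at 5 µM in the primary screen, cut at about 50% in these data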;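 also: plate controls were negative control wells for no effect and 2.5 mM tranylcypromine positive control for full effect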
# CYP2C9 inhib: blocks human cytochrome P450 2C9; P11712; CYP2C9 Supersomes, luciferin-H conversion, luminescence; inhibition, % at 5 µM; actives 20% (n = 96,000); AID 777;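 active = blocking of liver enzyme CYP2C9 beyond about 50% at 5 µM, limit read from the data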
# * marks the source's active call; other numbers are inactive results; · = not tested or not shown.
SMILES,CYP2C19 act,Measles CPE,CYP2C9 activ,CYP2C19 inh,CYP2C9 inhib
CN1C(=O)c2ccccc2Sc2ccc(C(=O)N3CCC4(CC3)OCCO4)cc21,1,12.1,0.7,0.5,28.1
O=C(c1cc2c(s1)CCCC2)N1CCC2(CC1)OCCO2,0.1,5.6,0.7,91.6*,30.2
CC(=O)C1C2c3ccccc3OC1(C)N=c1s/c(=C/c3cnn(C)c3)c(=O)n12 (stereo not drawn),0.9,15.3,0.7,5.8,26.5
CCCCCCn1c(O)c(C=NCCCn2ccnc2)c(=O)[nH]c1=O,0.6,4.7,0.1,40.0,93.4*
CCC(C)N1CCN(C(=O)Cc2ccccc2)CC1 (stereo not drawn),0.6,4.6,1,36.4,4.8
COc1ccccc1N1C(=O)NC(=O)C(CCc2ccncc2)(CCc2ccncc2)C1=O,0.1,14.9,0.3,90.6*,69.3*
Cc1ccc(NC(=O)CN2C(=O)CN=C(c3ccccc3)c3cc(Cl)ccc32)cc1,0.1,36.0,0.2,90.3*,79.8*
CCCCOP(=O)(OCCCC)/C(C#N)=C(/C)O,1,5.2,0.8,-1.2,19.3
Cc1cccc(-n2c(-c3cccs3)nc3ccccc3c2=O)c1,·,7.6,·,·,·
Cn1c2ccccc2c2cnn(CC(=O)N3CCC4(CC3)OCCO4)c(=O)c21,0.4,3.8,0.9,57.0*,14.0
CCNc1ccc(P(=S)(N(C)C)N(C)C)cc1,0.6,2.9,0.6,43.5,37.0
COc1ccc2c(c1)CC1(CN2C)C(=O)NC(=O)N(CCc2ccccc2)C1=O (stereo not drawn),0.9,4.5,0.7,13.5,34.0
Cc1cccc(-c2nc3ccccc3c(=O)n2-n2cccc2)c1,0.5,6.2,0.5,45.3,47.8
Cc1ccc(N)c(C(=O)c2ccccc2)c1,0.2,2.8,1,84.8*,2.7
CCOC(=O)C(C)Oc1cc(C)cc2oc(=O)c3c(c12)CCCC3 (stereo not drawn),0.5,11.9,0.2,48.9,77.9*
CC(=NCc1ccc2c(c1)OCO2)c1c(O)n(C)c(=O)n(C)c1=O,0.9,·,0.8,6.6,23.2
CCCCCCCSc1cc(OC)c(CCNC)cc1OC,0.2,12.1,1,80.6*,2.1
CCCCCSc1cc(OC)c(CCNC)cc1OC,0.4,13.9,0.9,62.4*,11.3
COP(=O)(OC)C1(Nc2ccc(C)cc2)CCCCC1,0.2,3.9,0.7,83.0*,33.3
CC(C)(C)c1nc(N2CCN(C(=O)c3ccco3)CC2)c2nnn(Cc3ccccc3Cl)c2n1,0.4,21.4,0.1,62.1*,94.7*
COc1cccc(N2C(=O)NC(=O)C3(Cc4cc(C)ccc4N(C)C3)C2=O)c1 (stereo not drawn),0.6,11.0,0.2,36.9,83.9*
O=C(c1ccccc1)c1cn(CC(=O)N2CCCC2)c2ccccc12,0.9,17.0,0.9,10.4,12.0
CCCCN1C(=O)C(C2c3ccccc3C(=O)N2Cc2ccccc2)C(=O)NC1=S (stereo not drawn),0.8,5.5,0.5,18.4,54.0*
Oc1ccc(/C=N/NP(=S)(c2ccccc2)c2ccccc2)cc1O,0.1,3.6,0,90.2*,98.8*
CCC(CC)C(=O)NC1CCSC1=O (stereo not drawn),1,12.1,1,-4.0,2.5
SMILES,CYP2C19 act,Measles CPE,CYP2C9 activ,CYP2C19 inh,CYP2C9 inhib
Oc1ccc(/C=N/NP(=S)(c2ccccc2)c2ccccc2)c(O)c1O,0.2,20.7,0,82.9*,96.5*
O=C(C1CCC(=O)N1Cc1ccccc1Cl)N1CCC2(CC1)OCCO2 (stereo not drawn),0.9,4.5,0.9,10.2,12.6
CCC(C)C1N=C(c2ccccc2)c2cc(Cl)ccc2N(CC(=O)NCc2ccco2)C1=O (stereo not drawn),1.1,13.7,1,-8.6,-3.0
COc1ccc(CNCC(=O)N2CCC3(CC2)OCCO3)cc1,0.7,23.4,1,30.3,-4.1
CCn1c(O)c(C=Nc2ccc(N3CCOCC3)c(Br)c2)c(=O)n(CC)c1=S,0.8,4.3,1.1,20.6,-6.0
CCC(=NCc1cc(OC)cc(OC)c1)c1c(O)n(C)c(=O)n(C)c1=O,0.7,11.2,0.2,29.1,81.0*
NCC(CC(=O)O)c1ccc(Cl)cc1 (stereo not drawn),1.1,5.4,1.2,-14.0,-15.4
O=C(N/N=C1/CN2CCC1CC2)c1cccc(O)c1,0.9,18.0,1,10.8,1.1
CCCCN1C(=O)NC(=O)C2(Cc3cc(C)ccc3N(C)C2)C1=O (stereo not drawn),0.7,3.7,0.7,30.9,26.0
Fc1ccc(C2=CCN(C(c3ccc(Cl)cc3)c3nnnn3Cc3ccccc3)CC2)cc1 (stereo not drawn),·,4.3,·,·,·
N[C@@H](Cc1c[nH]c2ccccc12)c1nnc(SCc2ccccc2)o1,0.6,44.8*,0.7,42.6,32.3
CN(C)c1ccc(NC(=O)CN2C(=O)CN=C(c3ccccc3)c3ccccc32)cc1,0.3,8.6,1,65.3*,1.4
Cc1ccc(N(C)C(=O)Oc2ccc(C(=O)c3ccc(Cl)cc3)cc2)cc1,0.5,14.3,0.4,50.4*,59.7*
COc1ccc2nc(NC(=O)CCc3nc(C4=CCN(C)CC4)no3)sc2c1,0.6,8.0,0.2,36.1,75.3*
CCC(C)C12CN3CCN(CC(C)(C3)C1=O)C2 (stereo not drawn),0.2,14.9,0.2,76.2*,76.8*
COc1ccc(OC)c(N2C(=O)NC(=O)C3(Cc4cc(C)ccc4N(C)C3)C2=O)c1 (stereo not drawn),0.6,4.2,0.2,39.5,80.1*
O=C(CN1CC(c2ccccc2)CC1=O)Nc1ccccc1 (stereo not drawn),·,13.2,·,·,·
O=C(c1cc2c(s1)-c1ccccc1OC2)N1CCC2(CC1)OCCO2,0.2,3.0,0.8,84.2*,24.9
CC(=O)Nc1ccccc1OP1(=O)COc2ccccc2OC1,1,3.6,1,2.0,-0.7
O=C1C2CCCN2C(c2ccc(Cl)cc2)N1c1ccccn1 (stereo not drawn),1.1,6.7,1.1,-5.3,-9.6
CCC(=NCc1ccc2c(c1)OCO2)c1c(O)n(C)c(=O)n(C)c1=O,0.7,2.6,0.4,29.2,61.6*
CC(C)(C)NC(=O)Cn1cc(C(=O)c2ccccc2F)c2ccccc21,0.6,4.2,0.6,38.2,38.0
CCCC1=C(C(=O)OCC)C2(C(=O)Nc3ccc(C)cc32)C(C#N)=C(N)O1 (stereo not drawn),0.4,1.0,0.5,61.5*,51.1*
COc1ccc(Cn2c(O)c(C=NCCCn3ccnc3)c(=O)[nH]c2=O)cc1,1,5.8,0.4,4.9,62.8*
